Reference: PubChem BioAssay (NCATS)
Results filed as inconclusive are left out. Calls of active or inactive are those of the source. The call rests on the fitted dose curve; in most records, active means well fitted inhibition curve with a large enough effect; inconclusive means small, poorly fitted or top-dose-only effect; inactive means flat fitted curve, though single readings scatter.

What was measured:
Experiment in all cases: qHTS profiling for inhibitors of Plasmodium falciparum proliferation (AID 504749); further: nearly all actives have a fitted effect of over 60% in size
Conditions in all cases: P. falciparum in erythrocytes, SYBR Green DNA, 72 h; series mostly up to 28.7 µM
CP250 = tested on: CP250
Outline: (§1)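 SYBR Green fluorescence of parasite DNA, read after lysis and overnight dark incubation, measured growth over 72 h in erythrocyte culture at 0.3% parasitemia and 2.5% hematocrit. Data normalised to DMSO and 0.29 uM artemisinin, with plate-drift correction.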

CP252 = tested on: CP252
Outline: as §1

CP256 = tested on: CP256
Outline: as §1

CP260 = tested on: CP260
Outline: as §1

CP262 = tested on: CP262
Outline: as §1

CP265 = tested on: CP265
Outline: as §1

CP266 = tested on: CP266
Outline: as §1

CP268 = tested on: CP268
Outline: as §1

CP269 = tested on: CP269
Outline: as §1

CP286 = tested on: CP286
Outline: as §1

CP291 = tested on: CP291
Outline: as §1

CP297 = tested on: CP297
Outline: as §1

CP305 = tested on: CP305
Outline: as §1

CP315 = tested on: CP315
Outline: as §1

CP325 = tested on: CP325
Outline: as §1

CP329 = tested on: CP329
Outline: as §1

CP335 = tested on: CP335
Outline: as §1

DFO2036 = tested on: DFO2036
Outline: as §1

DIV14 = tested on: DIV14
Outline: as §1

DIV17 = tested on: DIV17
Outline: as §1

DIV30 = tested on: DIV30
Outline: as §1

Dd2 = tested on: Dd2
Outline: as §1

ECU = tested on: ECU
Outline: as §1

FAB9 = tested on: FAB9
Outline: as §1

GB4 = tested on: GB4
Outline: as §1

HB3 = tested on: HB3
Outline: as §1

ICS = tested on: ICS
Outline: as §1

JCK = tested on: JCK
Outline: as §1

N140 = tested on: N140
Outline: as §1

P93_24 = tested on: P93_24
Outline: as §1

P94_40 = tested on: P94_40
Outline: as §1

PAD = tested on: PAD
Outline: as §1

PC15 = tested on: PC15
Outline: as §1

PC26 = tested on: PC26
Outline: as §1

PC49 = tested on: PC49
Outline: as §1

SC27B = tested on: SC27B
Outline: as §1

TAB109 = tested on: TAB109
Outline: as §1

TAB113 = tested on: TAB113
Outline: as §1

TAB165 = tested on: TAB165
Outline: as §1

W2 = tested on: W2
Outline: as §1

Measured: Potency

COC(=O)[C@@H]1[C@@H]2C[C@H]3c4[nH]c5ccccc5c4CCN3C[C@@H]2CC[C@@H]1O
inactive: all assays above
